The record followed here is ChEMBL document CHEMBL5308504, “Tm Shift (DSF) assay results for EUbOPEN Chemogenomics Library” (2023).

In test [1] the target is Bromodomain-containing protein 4 (Homo sapiens) (UniProt O60885). To be noted: Compound concentration 20.0 uM, Protein concentration 2.0 uM, Result type QC Liability.
The target of test [2] is T1, Transcription intermediary factor 1-alpha (Homo sapiens) (UniProt O15164).
T1 sequence (whole entry): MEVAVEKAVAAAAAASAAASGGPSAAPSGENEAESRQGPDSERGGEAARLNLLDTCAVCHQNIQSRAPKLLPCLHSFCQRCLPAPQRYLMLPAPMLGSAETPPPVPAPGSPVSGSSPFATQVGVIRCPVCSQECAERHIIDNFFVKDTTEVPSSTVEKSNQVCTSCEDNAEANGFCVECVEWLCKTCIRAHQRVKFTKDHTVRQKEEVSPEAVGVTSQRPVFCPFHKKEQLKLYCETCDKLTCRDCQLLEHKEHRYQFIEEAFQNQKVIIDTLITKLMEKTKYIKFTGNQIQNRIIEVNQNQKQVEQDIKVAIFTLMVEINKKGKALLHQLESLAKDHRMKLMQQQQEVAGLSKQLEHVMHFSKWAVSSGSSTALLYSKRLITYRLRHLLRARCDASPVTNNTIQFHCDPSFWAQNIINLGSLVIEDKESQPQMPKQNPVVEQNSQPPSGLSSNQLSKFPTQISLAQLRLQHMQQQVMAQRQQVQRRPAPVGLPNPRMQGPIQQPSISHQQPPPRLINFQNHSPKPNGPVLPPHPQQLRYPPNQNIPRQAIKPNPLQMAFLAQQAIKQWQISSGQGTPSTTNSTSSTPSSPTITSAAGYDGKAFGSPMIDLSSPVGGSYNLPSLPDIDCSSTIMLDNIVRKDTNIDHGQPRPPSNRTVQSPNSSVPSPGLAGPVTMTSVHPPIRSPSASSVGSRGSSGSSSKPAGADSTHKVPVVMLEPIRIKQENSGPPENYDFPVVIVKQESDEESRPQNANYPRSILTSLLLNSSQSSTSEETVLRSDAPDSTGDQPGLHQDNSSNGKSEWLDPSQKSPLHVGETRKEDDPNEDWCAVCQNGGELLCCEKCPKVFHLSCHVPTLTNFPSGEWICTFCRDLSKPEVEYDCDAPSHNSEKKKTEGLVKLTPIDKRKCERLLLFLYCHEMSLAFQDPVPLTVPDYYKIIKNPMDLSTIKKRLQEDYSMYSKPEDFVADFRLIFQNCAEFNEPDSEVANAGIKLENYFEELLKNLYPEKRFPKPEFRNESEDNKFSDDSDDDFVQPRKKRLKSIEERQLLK
To be noted: Compound concentration 20.0 uM, Protein concentration 2.0 uM, Result type QC Liability.

Values joined by “and” are separate entries in the source; they are usually repeats but may differ in a detail not shown here. Identical values can stand only once.

`CNc1ncc2cc(-c3ccc(-c4cccc(C)n4)cc3Cl)c(=O)n(C[C@H]3OC[C@H](N)CO3)c2n1`: the ΔTm in test [1] was -1.96 °C; in test [2] it was -2.28 °C.
For `CC(C)(O)CNC(=O)N1C(=O)N(c2cccc(C(F)(F)F)c2)C2=C(C(=O)CC2)[C@@H]1c1ccc(C#N)cc1`, in that order: -0.6 °C and 0.83 °C.
As for `O=C1Nc2nc(-c3c(O)cccc3OCC3CC3)cc([C@@H]3CCCNC3)c2CO1`, the ΔTm in test [1] is -0.38 °C; in test [2], 0.45 °C.
The matching figures for `COc1cc(C(N)=O)nc(-c2cccc(C#C[C@]3(O)CCN(C)C3=O)c2)c1`: -0.77 °C and -0.62 °C.
The matching figures for `CCC(C(=O)Nc1ccc(-c2cc3ccccc3s2)c(C(N)=O)c1)c1nccs1` (stereo not drawn): -0.87 °C and 0.44 °C.
Turning to `COc1cc(C(=O)O)ncc1C#Cc1ccccc1NS(=O)(=O)c1cccc2c(N(C)C)ccnc12`, the shift in melting temperature (ΔTm) in test [1] was 0.26 °C; in test [2], -2.33 °C.
Take `Nc1ncnc2[nH]c(-c3ccccc3)nc12`: the figures for the ΔTm in test [1] and in test [2] were -1.11 °C and -2.07 °C, respectively.
The matching figures for `Cc1nc2cccnc2n2c(-c3cc(C(C)(C)O)ncc3Cl)nnc12`: -1.96 °C and -2.03 °C.
The matching figures for `CN(C(=O)c1ccccc1)c1ccc2c(c1)[nH]/c(=N\C(=O)c1ccc(Br)s1)n2CCC(N)=O`: -2.77 °C and -1.25 °C.
With `O=C(CNC(=O)c1ccc(-c2ccccc2)cc1)NC1CCCc2ccccc21` (stereo not drawn), the ΔTm in test [1] was -5.93 °C; in test [2], 2.55 °C.
The matching figures for `CCO[C@@H](Cc1ccc(OCCc2ccc(OS(C)(=O)=O)cc2)cc1)C(=O)O`: -0.9 °C and -3.53 °C.
The matching figures for `O=C(O)CCCCN(CCc1cc(F)ccc1OCc1ccc(-c2ccc(C(F)(F)F)cc2)cc1)Cc1ccc(C(=O)O)cc1`: 0.73 °C and -0.3 °C.
As for `Cc1nn(-c2ccccc2)c(Nc2ccccc2C(=O)O)c1-c1cc2nccnc2c(F)c1F`, the shift in melting temperature (ΔTm) is -1.68 °C in test [1] and 0.83 °C in test [2].
For `CN1C(=O)Cc2ccc(-c3ccc(C[C@@H](C#N)NC(=O)[C@@H]4N[C@H]5CC[C@@H]4C5)c(F)c3)cc21`, in that order: -1.1 °C and 0.19 °C.
For `CC(C)(C#Cc1ccc(NC(=O)COc2ccccc2C(=O)c2ccccc2)c(Cl)c1)C(=O)O`, in that order: 0.63 °C and 0.79 °C.
The matching figures for `CC[C@@H](C(=O)OC)n1c(=O)c2ccccc2n(Cc2cn(C)c3cccc(C)c23)c1=O`: 1.22 °C and 0.71 °C.
As for `COc1cc(C(=O)NC2CCN(C)CC2)ccc1Nc1ncc2c(n1)N(C1CCCC1)CC(F)(F)C(=O)N2C`, the ΔTm is 7.37 °C in test [1] and -2.21 °C in test [2].
As to `Cc1csc(S(=O)(=O)N(CC(C)C)c2cc3c(cc2OCc2ccc(C(=O)O)cc2)CCC3)n1`, the ΔTm was -0.64 °C in test [1] and -0.15 °C in test [2].
Consider `COc1ccccc1S(=O)(=O)Nc1ccc2c(c1)CN(C)C(=O)N2`, for which the ΔTm in test [2] was -1.03 °C.
For the compound `CC(C)(C)NC(=O)c1cncn1C1CCN(c2ccc(-c3nnc(C(F)(F)F)o3)cn2)CC1`, the values for the ΔTm in test [1] and in test [2] were -0.5 °C and 0.46 °C, respectively.
Turning to `CS(=O)(=O)NCC[C@H](NC(=O)c1cncc2c1cnn2-c1ccc(F)cc1)c1ccnc(S(C)(=O)=O)c1`, the ΔTm in test [1] was -0.38 °C; in test [2] it was 0.28 °C.
`O=C1CCCc2[nH]c(-c3ccnc(NCC4CC4)c3)c(Nc3ccccc3)c21`: the ΔTm was -0.67 °C in test [1] and -0.08 °C in test [2].
For `CCNC(=O)c1ccc2c(c1)NC(=O)/C2=C(\Nc1ccc(CN(C)C)cc1)c1ccccc1`, in test [2], the ΔTm was 0.37 °C and -3.62 °C.
`COc1cc(-c2cc([C@H](O)C3CC3)n3ncnc(N)c23)ccc1CO`: the results for the ΔTm in test [1] and in test [2] were 0.22 °C and 0.24 °C, respectively.
With `CCCCOc1c(C(=O)c2c(F)cc(C)cc2F)c[nH]c2nncc1-2`, the ΔTm was -0.5 °C in test [1] and -1.46 °C in test [2].
Take `CN(C)CCCN1c2ccccc2Sc2ccc(Cl)cc21`: the ΔTm in test [1] was -1.94 °C; in test [2], -3.45 °C.
`CCc1ncnc(N2CCN(C(C)=O)CC2)c1C#Cc1ccc(N)nc1`: the ΔTm in test [1] was -1.64 °C; in test [2], -3.55 °C.
For `CNC(=O)c1cc(C(=O)N[C@H]2[C@@H]3COC[C@@H]32)cc2c1O[C@@H](CF)[C@@H]2c1ccccc1`, the ΔTm in test [2] is -2.85 °C.
For `CCN(C(=O)CO)[C@H]1CN(/C(=N\C#N)Nc2cccc(OC(F)F)c2)N=C1c1ccc(Cl)c(Cl)c1`, the values for the ΔTm in test [1] and in test [2] were 3.5 °C and 0.3 °C, respectively.
Regarding `COCc1nc2cnc3cc(-c4c(C)noc4C)c(OC[C@H]4CCNC4)cc3c2n1[C@H](C)c1ccccc1`, the ΔTm in test [2] is -1.74 °C.
As to `COc1cc(-c2cc3ncccc3c(O[C@@H](C)[C@H]3CNC(=O)C3)n2)cc(OC)c1OC`, the ΔTm in test [1] was 1.39 °C; in test [2] it was 0.27 °C.
For `C[C@H](CCOc1cccc(CC(=O)O)c1)N(Cc1cccc(C(F)(F)F)c1Cl)CC(c1ccccc1)c1ccccc1`, in that order: -6.66 °C and -0.56 °C.
For `COc1ccc(S(=O)(=O)N2CCOCC2)cc1Nc1ccc2c(n1)N(C1CCN(C)CC1)[C@H](C)C(=O)N2C`, in that order: -8.74 °C and -1.33 °C.
On to `Cc1cc([N+](=O)[O-])c(NS(=O)(=O)c2cccc(C(=O)O)c2)cc1-c1cccnc1`, for which the shift in melting temperature (ΔTm) in test [1] was -0.44 °C; in test [2], -2.82 °C.
On to `COc1ccc2c(O[C@@H]3C[C@H]4C(=O)N[C@]5(C(=O)O)CC5/C=C\CCCCC[C@H](NC(=O)OC5CCCC5)C(=O)N4C3)cc(-c3csc(NC(=O)C(C)C)n3)nc2c1C` (stereo partly drawn), for which the ΔTm in test [2] is 0.14 °C [middle of 4 runs].
Consider `COC(=O)c1sccc1S(=O)(=O)Nc1ccc(Nc2ccccc2)cc1OC`, for which the values for the ΔTm in test [1] and in test [2] were -3.85 °C and 0.59 °C, respectively.
`N=C(N)NCCC[C@H](NC(=O)C(c1ccccc1)c1ccccc1)C(=O)NCc1ccc(CNC(N)=O)cc1`: the values for the ΔTm in test [1] and in test [2] were 0.06 °C and 0.24 °C, respectively.
For `N#CN1CC[C@@H](C(=O)Nc2nc3c(s2)CN(C(=O)CN=[N+]=[N-])CC3)C1`, in that order: -1.95 °C and -0.82 °C.
Consider `C[C@@H]1CC(=O)N(C2CC2)N=C1c1ccc(NC(=O)N2Cc3ccncc3C2)cc1`, for which the ΔTm is -0.04 °C in test [1] and 0.48 °C in test [2].
As for `CCNc1ccc(-c2nn(-c3ccccc3C)c3c2C(C)Cc2nc(NC(=O)OC)sc2-3)cn1` (stereo not drawn), the ΔTm in test [1] was -2.96 °C; in test [2], -3.54 °C.
`CNC(=O)c1cc(C(=O)N[C@H]2[C@@H]3COC[C@@H]32)cc2c1O[C@H](CF)[C@H]2c1ccccc1`: the ΔTm in test [2] was -2.73 °C.
Turning to `CCCCC(C)(O)C/C=C/[C@H]1[C@H](O)CC(=O)[C@@H]1CCCCCCC(=O)O` (stereo partly drawn), the ΔTm is -1.42 °C in test [1] and -0.79 °C in test [2].
